# According to PubChem BioAssay AID1259370 (Center for Chemical Genomics, University of Michigan, 2018):
# The whole screen tested about 94,000 compounds, of which about 680 (0.72%) were called active. Rule as the data show it: active = z-score above about 3.2; inactive = the rest. This excerpt belongs to a sample that is enriched for actives.
# Molecular target: M-phase inducer phosphatase 2 (Homo sapiens) + Cyclin-dependent kinase 2 (Homo sapiens) + Cyclin-A2 (Homo sapiens) (UniProt P30305+P24941+P20248)
# Test: primary biochemical HTRF screen for blockers of M-phase inducer phosphatase 2 binding to CDK2/cyclin A (AID 1259370)
# Conditions: HTRF CDC25B-CDK2/CyclinA binding, anti-His/anti-Flag; stronger effect = higher value
row,Compound,z-score
1,COc1ccc(COC(=O)C2=C(C)NC3=C(C(=O)CCC3)C2c2ccc(Br)cc2)cc1 (stereo unspecified),-0.5 (inactive)
2,Cc1nc2cc(NCc3ccccn3)ccc2n1C,14.6 (active)
3,CC(C)NC(=O)Nc1ccc2snnc2c1,5.16 (active)
4,CC(C)S(=O)(=O)c1cscc1N/C=C(/C#N)C(=O)C1CC1,0.29 (inactive)
5,N#CC1=C(N)OC2=C(C(=O)CCC2)C1c1cccc(O)c1 (stereo unspecified),-0.34 (inactive)
6,CCn1c(COC)nc2ccccc21,-0.64 (inactive)
7,Cc1ccccc1-c1noc(CSc2nnc(-c3ccncc3)n2-c2ccccc2)n1,-0.18 (inactive)
8,O=C1C2N=NN(Cc3cccc(F)c3)C2C(=O)N1c1ccccc1 (stereo unspecified),0.2 (inactive)
9,N#Cc1c(-c2ccccc2)nc(SCCCCOc2ccc(Cl)cc2)[nH]c1=O,4.75 (active)
10,O=c1c(S(=O)(=O)c2ccc(Cl)cc2)c[nH]c2ccc(F)cc12,0.19 (inactive)
11,Cc1nc(C)c(C(=O)Nc2nnc(CC(C)C)s2)s1,-0.08 (inactive)
12,CCN(CC)c1nc2c(s1)C(=O)NCC(C)(C)C2,-0.63 (inactive)
13,Fc1ccc(C(Nc2ccccc2)c2nnc(-c3ccccc3)o2)cc1 (stereo unspecified),0.64 (inactive)
14,c1cc(CNCc2ccc3c(c2)OCO3)ccn1,-0.83 (inactive)
15,NC(=O)C1CCN(CC(O)COc2ccc(Cl)c(Cl)c2)CC1 (stereo unspecified),-0.09 (inactive)
16,Cc1ccc(-c2nnc(C3CCN(S(=O)(=O)c4c(C)cc(C)cc4C)CC3)o2)cc1,0.05 (inactive)
17,CCOC(=O)N1CCN(c2c(NCCN3CCN(c4cccc(Cl)c4)CC3)c(=O)c2=O)CC1,-2.84 (inactive)
18,C=CCN(Cc1nc(-c2ccc(C)cc2)no1)S(=O)(=O)c1ccc(Br)cc1,-1.17 (inactive)
19,C=CCOc1ccc(C2C3=C(CCCC3=O)NC3=C2C(=O)CCC3)cc1,15.9 (active)
20,COc1ccc(-n2cnc3cc(NCc4ccco4)ccc32)cc1,-1.6 (inactive)
21,CCOc1ccc(-c2cc(O)cc3sc(=O)oc23)cc1,-1.8 (inactive)
22,CCOc1ccc(N2CSC3=C(C#N)C(c4ccc(SC)cc4)CC(=O)N3C2)cc1 (stereo unspecified),6.74 (active)
23,CC(c1ccccc1)N1CSC2=C(C#N)C(c3ccc(Cl)cc3)CC(=O)N2C1 (stereo unspecified),1.37 (inactive)
24,S=C(Nc1cccnc1)N1CCCN(Cc2ccc(Cl)cc2Cl)CC1,12 (active)

row,Compound,z-score
1,CCCc1cc(-c2n[nH]c(C)c2-c2ccc3c(c2)OCCO3)c(O)cc1O,1.36 (inactive)
2,COc1ccc(C(=O)Oc2ccc3c(C)cc(=O)oc3c2C(C)=O)cc1OC,4.76 (inactive)
3,CN1C(=O)c2ccccc2C(C(=O)Nc2ccc3c(c2)OCO3)C1c1cn(C)c2ccccc12 (stereo unspecified),-2.4 (inactive)
4,Cc1ccc(S(=O)(=O)c2nc(S(C)(=O)=O)sc2N2CCN(CCO)CC2)cc1,-2 (inactive)
5,CCSc1nc2c(c(=O)[nH]1)C(c1ccc(OC)c(Br)c1)CC(=O)N2 (stereo unspecified),-0.2 (inactive)
6,Cc1cccc(N2CSC3=C(C#N)C(c4ccccc4C)CC(=O)N3C2)c1 (stereo unspecified),3.61 (active)
7,O=C1CC(c2ccccc2)Sc2nc(-c3ccccc3)nn21 (stereo unspecified),-0.15 (inactive)
8,Cc1c(C=O)c(=O)oc2c3c4c(cc12)CCCN4CCC3,16.4 (active)
9,CC(C)CNc1cc(N2CCN(C)CC2)c2noc3c2c1C(=O)c1ccccc1-3,-2.89 (inactive)
10,CCSc1ncc(Cl)c(C(=O)Nc2nc(C)c(C(=O)OCC(C)C)s2)n1,-1.22 (inactive)
11,O=C(NCCN1CCOCC1)c1nnc(CS(=O)(=O)c2ccccc2)o1,-1.86 (inactive)
12,CC(C)S(=O)(=O)c1cscc1N/C=C(/C#N)C(=O)c1cccs1,8.41 (active)
13,COc1cccc(CNCc2ccc3c(c2)OCO3)c1,2.98 (inactive)
14,O=C(C1CCN(S(=O)(=O)c2cccs2)CC1)N1CCN(c2ccccc2Cl)CC1,-0.01 (inactive)
15,NC(=O)C1CCN(C(=O)C(=O)c2c[nH]c3ccccc23)CC1,-2.56 (inactive)
16,COc1ccc(C2=NS(=O)(=O)N(C)C(C(=O)N3CCN(C(=O)c4ccco4)CC3)=C2)cc1,-0.02 (inactive)
17,COc1cccc(CC2C(=O)Nc3ccccc32)c1OC (stereo unspecified),-0.98 (inactive)
18,CCCCN(Cc1ccco1)C(=O)Cn1ncc2c1-c1cc(C)ccc1OC2,-2.75 (inactive)
19,CCOC(=O)c1c(C)n(C)c2cc3c(cc12)OC(=O)C3(O)C(F)(F)F (stereo unspecified),-2.18 (inactive)
20,O=C1c2ccc3c4c(ccc(c24)C(=O)N1c1ccccc1)C(=O)N(c1ccccc1)C3=O,-2.52 (inactive)
21,N=C1C(c2nc3ccccc3[nH]2)=C(O)CN1c1ccc(Oc2ccccc2)cc1,1.4 (inactive)
22,COc1ccc(OC)c(C2CC(=O)N3CN(Cc4ccco4)CSC3=C2C#N)c1 (stereo unspecified),-3.58 (inactive)
23,COc1ccc(N2C(=O)CSC2c2cc(Br)ccc2OC)cc1 (stereo unspecified),-0.41 (inactive)
24,COc1ccc(OCC(O)CN2CCC(C)CC2)cc1 (stereo unspecified),1.91 (inactive)

row,Compound,z-score
1,Cc1cccn2c(=O)c3cc(C(=O)NCc4cccs4)n(C)c3nc12,-2.17 (inactive)
2,Cc1cc(C)cc(NS(=O)(=O)c2ccc3c(c2)n(C)c(=O)n3C)c1,-1.42 (inactive)
3,CCN1CCCC1CNC(=O)c1nnc(CS(=O)(=O)c2ccccc2)o1 (stereo unspecified),7.59 (active)
4,Nc1ncnc2nc(SCC(=O)NCc3ccco3)[nH]c12,-1.28 (inactive)
5,O=C(O)C1CCCN(c2cnccn2)C1 (stereo unspecified),0.23 (inactive)
6,CCOC(=O)CNC(=O)N1CCCC1c1ccco1 (stereo unspecified),-1.79 (inactive)
7,CCOC(=O)Cc1nnc2c(Nc3cccc(Br)c3)nc3nonc3n12,-0.4 (inactive)
8,COCCOC(=O)C1=C(C)Nc2nc3ccccc3n2C1c1cccc(F)c1 (stereo unspecified),-1.51 (inactive)
9,CCSc1nc(-c2ccc(Cl)cc2)c(C#N)c(=O)[nH]1,-0.88 (inactive)
10,C=C1c2cc(OCC)ccc2NC(=O)N1c1ccc(Cl)cc1,-0.12 (inactive)
11,CCCCc1c(O)nc(SCC(=O)NCc2ccco2)[nH]c1=O,4.39 (active)
12,COc1cc(C2CC(=O)N3CN(c4ccccc4)CSC3=C2C#N)ccc1O (stereo unspecified),0.52 (inactive)
13,CC1=C(C(=O)OCC2CCCO2)C(c2cccc(Cl)c2)C2=C(CC(c3cccs3)CC2=O)N1 (stereo unspecified),-0.95 (inactive)
14,Cc1cc(C)cc(Nc2nccc(=O)[nH]2)c1,-2.01 (inactive)
15,Cc1cc(C)n(CCc2nc3c4ccccc4nc(SCC(=O)NCc4ccco4)n3n2)n1,-1.06 (inactive)
16,Cc1ccc(CC2CC(=O)N(c3nc(C)cc(C)n3)C2=O)cc1 (stereo unspecified),-0.93 (inactive)
17,O=C(Nc1ccccc1)N1CCN(Cc2ccccc2)CC1,4.1 (inactive)
18,COc1ccc(S(=O)(=O)NC(C)c2nc(-c3ccc(C)cc3)no2)cc1 (stereo unspecified),-1.34 (inactive)
19,C=CCOc1cccc(C2c3c(oc4ccc(Cl)cc4c3=O)C(=O)N2CCCN2CCOCC2)c1 (stereo unspecified),-1.86 (inactive)
20,CCC1(C)Cc2ccccc2-c2[nH]c(=O)n(-c3ccccc3)c(=O)c21 (stereo unspecified),-2.42 (inactive)
21,COc1cccc([C@@H]2Nc3ccc(S(=O)(=O)Nc4ccccc4)cc3[C@@H]3C=CC[C@@H]32)c1,-1.16 (inactive)
22,COCCOC(=O)C1=C(C)NC2=C(C(=O)C(C(=O)OC)C(C)C2)C1c1cccc(Br)c1 (stereo unspecified),-0.35 (inactive)
23,CC(=O)Oc1cc2c(C(=O)N3CCN(c4ccccc4)CC3)c(C)oc2c2ccccc12,10.8 (active)
24,Cc1ccccc1NC(=O)NCc1ccco1,-0.44 (inactive)

row,Compound,z-score
1,O=C(COc1ccc2c3c(c(=O)oc2c1)CCC3)OC1CCCCC1,-1.13 (inactive)
2,O=C(O)CSc1nc2ccccc2c(=O)n1Cc1ccco1,-1.25 (inactive)
3,CCOc1ccccc1Nc1nc2ccc(Cl)cc2n2nnnc12,-2.08 (inactive)
4,CCOc1cccc2c1N[C@@H](c1ccc(C(=O)O)cc1)[C@H]1CC=C[C@@H]21,11.8 (active)
5,Cc1ccc(CSc2nc(-c3ccccc3)c(C#N)c(=O)[nH]2)cc1,-0.77 (inactive)
6,NC(=O)c1c(NC(=O)c2ccc(Br)o2)sc2c1CCCC2,-10.5 (inactive)
7,COc1cccc(C2CC(=O)N3CN(c4ccc(Br)cc4)CSC3=C2C#N)c1 (stereo unspecified),7.44 (active)
8,O=C(OCC1CCCO1)c1c(-c2ccccc2)c(-c2ccccc2)n[nH]c1=O (stereo unspecified),-1.18 (inactive)
9,Cc1nc2sccn2c(=O)c1S(=O)(=O)N1CCOCC1,-0.79 (inactive)
10,O=C1CCCN1CCCn1c(=O)[nH]c2ccccc2c1=O,-0.94 (inactive)
11,C=CCN1C=C(OC(=O)COc2ccccc2)c2ccccc2S1(=O)=O,-2.21 (inactive)
12,CCN1CCN(c2c(C(=O)c3ccccc3)cnc3cc4c(cc23)OCCO4)CC1,2.74 (inactive)
13,COc1ccc(-c2csc(-c3cc4c([nH]c3=O)CC(c3ccc(OC)c(OC)c3)CC4=O)n2)cc1 (stereo unspecified),-1.19 (inactive)
14,O=C(O)c1ccc2nc(-c3ccccc3)[nH]c2c1,-1.66 (inactive)
15,CCOC(=O)c1c(NC(=O)Nc2cccc(Cl)c2)sc2c1CCCC2,-0.86 (inactive)
16,CCOC(=O)c1sc(NC(=O)c2cc3ccccc3o2)c(C(=O)OCC)c1C,-1.55 (inactive)
17,Cc1[nH]c2ccccc2c1C1(O)C(=O)N(Cc2cccs2)c2ccc(Br)cc21 (stereo unspecified),1.66 (inactive)
18,O=C(CSc1ccc(-c2cccs2)nn1)N1CCCc2ccccc21,-0.97 (inactive)
19,Cc1nc(-n2cnc3ccccc32)c2c3c(sc2n1)CCC3,-2.24 (inactive)
20,CC1CC(C)CN(C(=O)C(=O)c2c[nH]c3ccccc23)C1 (stereo unspecified),-1.24 (inactive)
21,Cc1nc2ccccc2nc1NO,1.05 (inactive)
22,COCCCn1c(SC2CCOC2=O)nc2c(sc3ccccc32)c1=O (stereo unspecified),-3.05 (inactive)
23,CCCc1nc2sc3c(OCC)ncnc3c2c2c1COC(C)(C)C2,0.03 (inactive)
24,Cc1ccc(NS(=O)(=O)C2CCS(=O)(=O)C2)cc1Cl (stereo unspecified),-1.16 (inactive)
